Screening data from PubChem BioAssay.
MCF10A rereplic – DNA re-replication induction in MCF 10a cells; MCF 10A DNA re-replication, Hoechst nuclear intensity, 48 h; Potency, µM (top dose mostly 46.1 µM), inactives show at the top dose activity, positive = re-replication, most hits filed as activators; actives 2.9% (n = 350,000); note: potency is the fitted concentration of half-maximal effect; % of control where 0% means no effect; nearly all actives have a fitted effect of over 50% in size
SW480 rereplic – induces DNA re-replication in SW480 colon adenocarcinoma cells; Potency, µM (highest dose often 46.1 µM), inactives show at the highest dose re-replication activation, actives largely listed as activators; AID 624297; actives 1.8% (n = 340,000); SW480 DNA re-replication, Hoechst DNA content imaging, 48 h; note: potency is the fitted concentration of half-maximal effect; % of control where 0% means no effect; nearly all actives have a fitted effect of over 55% in size
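Cells (250 per well) received 23 nL compound or DMSO by pin tool and were kept 48 hr at 37 C, 5% CO2. Nuclei were then stained with Hoechst for 40 min and scanned for DNA content.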
Vif-A3F inh – Vif-A3F binding inhibition; Potency, µM (titrated, usually from 46.1 µM), inactives show at the highest dose activity, negative = active; actives 0.2% (n = 390,000); HeLa A3F-eYFP + Vif (tagged APOBEC3F with the HIV-1 protein that degrades it), YFP fluorescence increase; note: potency is the fitted concentration of half-maximal effect; % of control where 0% means no effect; nearly all actives have a fitted effect of over 65% in size
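HeLa cells stably expressing A3F-eYFP plus Vif, plated and incubated overnight at 37 deg C, then exposed to compounds overnight at 37 deg C. Blocked degradation read as raised yellow fluorescence (Ex 488/Em 500-530).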
Vif-A3G inh – inhibitors of Vif-APOBEC3G interaction | HeLa A3G-eYFP + Vif (tagged APOBEC3G with the HIV-1 protein that degrades it), YFP fluorescence, overnight | AID 602310 | Q9HC16 | actives 0.076% (n = 410,000) | Potency, µM (titrated, usually from 46.1 µM), for the others: at the top dose activity, negative = active, most hits filed as inhibitors; note: potency is the fitted concentration of half-maximal effect; % is set by controls: 0 for no effect and ±100 for the full control effect; nearly all actives have a fitted effect of over 60% in size
Target sequence (Q9HC16 whole entry, looked up): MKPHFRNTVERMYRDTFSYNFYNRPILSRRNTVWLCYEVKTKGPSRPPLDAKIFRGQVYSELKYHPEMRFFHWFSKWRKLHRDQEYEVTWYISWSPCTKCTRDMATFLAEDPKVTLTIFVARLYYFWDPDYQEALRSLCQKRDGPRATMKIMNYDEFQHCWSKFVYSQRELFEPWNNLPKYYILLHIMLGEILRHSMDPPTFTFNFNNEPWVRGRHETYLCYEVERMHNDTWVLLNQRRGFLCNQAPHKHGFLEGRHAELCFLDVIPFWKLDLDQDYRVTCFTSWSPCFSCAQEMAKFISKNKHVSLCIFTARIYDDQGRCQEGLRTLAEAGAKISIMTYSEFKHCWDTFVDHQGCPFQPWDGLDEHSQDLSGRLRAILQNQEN
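Read-out is eYFP fluorescence (Ex 488/Em 500-530) from Vif-expressing HeLa A3G-eYFP cells; more signal means A3G escaped Vif-mediated degradation. Cells plated overnight, compound pinned in, incubated overnight at 37 deg C.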
Giardia kill – Giardia lamblia killing. activity change, % at 7.66 µM, hits read low. AID 540267. Giardia lamblia trophozoite viability. actives 0.15% (n = 340,000); in the data active = activity change below about -80%; inconclusive = between about -30% and that limit;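 note: parasites exposed to compound for two days anaerobically before the ATP read; % is set by controls: 0 for no effect and ±100 for the full control effect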
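Media and compound were dispensed first, then trophozoites at 100 cells/well; plates sat 48 hrs at 37 deg C without oxygen before ATP luminescence reagent was added and read after 15-30 min at room temperature.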
IL-1B inflam inh – inhibitors of inflammasome signaling (IL-1 beta secretion). activity change, % at 57.5 µM. actives 4.7% (n = 360,000). THP-1 LPS/ATP IL-1B secretion, AlphaLISA, 16 h; hits give low values; in the data active = activity change below about -50%; inconclusive = mostly about -30% to -49%; note: % is set by controls: 0 for no effect and ±100 for the full control effect
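THP-1 cells pretreated 1 hr with compounds (up to 57.5 uM final), then stimulated with LPS (250 ng/mL final) plus ATP (1.25 mM final); secreted IL-1B measured by AlphaLISA after 16 hr, decreased signal indicating inhibition.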
* marks the source's active call; other numbers are inactive results; u = inconclusive; x = not tested or not shown; [ ] = dose if it differs, or a comment. This is a sample that favours compounds with a hit; in the whole collection about 6.9% have one here. Unless noted, calls come from the whole dose curve; as a rule, active = well fitted curve in the direction sought with a large enough effect; inconclusive = small, poorly fitted or top-dose-only effect, or another doubt; inactive = no such curve, though single readings can be large; an effect the other way counts as inactive or inconclusive.

SMILES	MCF10A rereplic	SW480 rereplic	Vif-A3F inh	Vif-A3G inh	Giardia kill	IL-1B inflam inh
COc1cccc(-c2nnc(NC(=O)c3cccc(F)c3)o2)c1	23µM*	21%	1%	-5%	-1	33
CCOC(=O)c1[nH]c2ccccc2c1NC(=O)c1ccc(S(=O)(=O)N(C)C)cc1	2%	0%	2%	0%	-20	0
FC(F)(F)c1cc(CCN2CCNC[C@H]2Cc2cccc3ccccc23)cc(C(F)(F)F)c1	16µM*	u	2%	1%	-11	-105*
CCN1CCN(C(c2ccc(SC)cc2)c2c(O)cc(C)n(CCOC)c2=O)CC1 (stereo not given)	x	x	-6%	1%	x	x
CCOc1ccc(-c2cc(C(=O)OC)nc3c2c(=O)n(C)c(=O)n3C)cc1	23µM*	u	16%	3%	u	37
COc1cc2c(cc1NC(=O)CSc1nc3ccc(C)cc3[nH]1)oc1ccccc12	5.2µM*	14%	x	x	x	x
COc1ccc(C(=O)OC(C)C(=O)NC2CCCc3ccccc32)cc1OC (stereo not given)	8%	-19%	-2%	1%	-1	-52*
Cc1ccc(OCCCNCCO)c(Br)c1	u	u	0%	4%	1	-60*
CCCc1nc2c(=O)n(C)c(=O)nc-2n(C)n1	10µM*	0.65µM*	7%	-17%	u	-106*
CCOC(=O)C1(Cc2ccccc2)CCN(Cc2csc(C(C)=O)c2)CC1	u	-29%	2%	0%	11	-61*
CCN(CC)c1ccc(NC(=O)Nc2ccc(C(C)=O)cc2)cc1	2%	2%	-5%	-5%	23	-12
Fc1ccc(CNC(=S)Nc2ccc(Cl)cc2Cl)cc1	6%	-199%	4%	2%	-16	-100*
CC1=C(C(=O)N(C(C)C)C(C)C)CC(CC(=O)NCc2cccs2)C(=O)N1Cc1ccc(C(C)(C)C)cc1 (stereo not given)	x	x	x	-8%	x	-59*
CCc1c(C)sc2c1CCN(C(=O)Nc1ccc(F)c(Cl)c1)C2c1ccc(F)cc1 (stereo not given)	x	x	-2%	-2%	x	x
Cc1nn2c(NCc3cccnc3)c3c(nc2c1-c1ccccc1)CCC3	u	u	-12%	0%	-21	-76*
Cc1nc(N2CCN(c3ccccn3)CC2)c2c(C)c(C(=O)N3CCN(c4ccc(F)cc4)CC3)sc2n1	u	1%	10%	-5%	24	-62*
CC1=CCC(C(C)(C)O)CC1 (stereo not given)	6%	0%	x	x	x	x
Cc1ccc(-n2ncc(C(=O)NC3CCCCC3)c2C2CCN(C(=O)OC(C)(C)C)CC2)cc1	x	x	12%	5%	x	x
N#CC1=C(N)Oc2c(oc(CO)cc2=O)C1c1ccccc1[N+](=O)[O-] (stereo not given)	u	5.8µM*	-4%	0%	-6	x
CN(C)c1ccc(C=NNC(=S)Nc2ccc(F)cc2)cc1	21µM*	u	3%	0%	-24	u
CCOc1ccc2c(c1)c(=O)c(C(=O)c1ccccc1)cn2Cc1ccccc1F	x	x	2%	-6%	x	x
FC(F)(F)c1cc(-c2ccc(Cl)cc2)nc(NCc2cccnc2)n1	16µM*	u	-4%	-10%	-22	0
O=C(CCc1cn(Cc2ccccc2Cl)c2ccccc12)NC1CCCCC1	x	x	3%	2%	x	x
COc1cc(/C=C2/SC(=O)N(CC(=O)N3CCCC3)C2=O)ccc1Oc1ccc([N+](=O)[O-])cn1	u	-3%	2%	0%	u	-63*
CC1CCCCN1CCNC(=O)c1ccc2c(=O)n(CCc3ccccc3)c(=O)[nH]c2c1 (stereo not given)	15%	21%	-12%	0%	26	1
SMILES	MCF10A rereplic	SW480 rereplic	Vif-A3F inh	Vif-A3G inh	Giardia kill	IL-1B inflam inh
COCCNC(=O)c1cc2c(-c3ccccc3F)nn(C)c2s1	19%	-6%	-1%	-8%	-9	-54*
COc1ccc(NC(=O)CSC2=C(C#N)C(c3ccco3)C(C(=O)Nc3nc4ccccc4s3)=C(C)N2)cc1 (stereo not given)	u	9.2µM*	-13%	2%	9	32
CCCCCCCCCCCCCC[N+](C)(C)Cc1ccccc1	27µM*	27µM*	x	-7%	x	x
CCn1c(=NC(=O)CS(=O)(=O)c2ccccc2)sc2cccc(OC)c21	u	1%	8%	1%	4	-59*
COc1ccc(N(C(=O)Cc2cccs2)C(C(=O)NC2CCCC2)c2ccncc2)cc1OC (stereo not given)	-2%	0%	1%	-1%	-4	-7
CCN(CCCCOC(=O)c1ccc(OC)c(OC)c1)[C@@H](C)Cc1ccc(OC)cc1	1%[20.6 µM]	-2%[20.6 µM]	x	x	x	x
O=C1OCCN1C(=O)[C@H]1[C@H](c2ccc(F)cc2)C(c2cccc(Cl)c2)=NN1c1ccccc1	0.58µM*	18µM*	2%	-5%	-16	3
CCCCCOC(=O)c1[nH]c2c(c1C)C(=O)CC(c1ccco1)C2 (stereo not given)	u	0.12µM*	-26%	-24%	-19	79
Cc1c(Cl)cccc1NC(=O)Cn1c(=O)cc(C)c2c(C)nn(-c3cccc(F)c3)c21	x	x	-1%	3%	x	x
Cc1ccc(NC(=O)CN(C)C(=O)COc2ccccc2-c2ccccc2)cc1	u	12%	0%	-2%	-14	-65*
COCCNC(=O)c1c(N)n(/N=C/c2ccc(F)cc2)c2nc3ccccc3nc12	2.6µM*	5.8µM*	1%	1%	-7	-26
Cc1cccc(NC(=S)N(CCCN(C)C)Cc2cc3cc4c(cc3[nH]c2=O)OCO4)c1	11%	5%	0%	1%	6	-73*
Fc1cccc(-c2cc3nc4c(c(N5CCOCC5)n3n2)CCCC4)c1	-3%	-2%	-2%	1%	-2	-3
Cc1cccc(NC(=O)N2CC(=O)Nc3sc4c(c3C2c2ccccc2)CCCC4)c1C (stereo not given)	x	x	3%	9%	x	x
COc1ccc(C)cc1NS(=O)(=O)c1cc(Br)cc2c1N(C(C)=O)C(C)C2 (stereo not given)	x	x	3%	1%	x	x
CCOC(=O)CSc1nc(-c2ccc3c(c2)OCO3)ccc1C#N	16µM*	2%	-6%	4%	-3	31
COc1cc(C(=O)N=c2sccn2C)c([N+](=O)[O-])cc1OC	0%	-15%	1%	-2%	3	-4
O=C(/C=C/c1ccncc1)c1cc(Cl)ccc1O	u	u	25µM*	u	9	-67*
Fc1ccc(NC(=S)Nc2ccc(Cl)cc2Cl)cc1	20%	-6%	4%	0%	8	-87*
O=c1c2ccccc2nc(SCc2ccc([N+](=O)[O-])cc2)n1-c1ccccc1	1%	-5%	0%	1%	-11	-16
